Measured values reported in PMC5540273 (PLoS ONE, 2017).

What was measured:
Conditions in all cases: concentration: 1 μM, replicates: in singlicate; n = 1
[1] = test system: RIOK1
[2] = test system: RIOK2
[3] = test system: RIOK3
[4] = test system: RIPK1
[5] = test system: RIPK2
[6] = test system: RIPK4
[7] = test system: RIPK5
[8] = test system: ROCK1
[9] = test system: ROCK2
[10] = test system: ROS1
[11] = test system: RPS6KA4(Kin.Dom.1-N-terminal)
[12] = test system: RPS6KA4(Kin.Dom.2-C-terminal)
[13] = test system: RPS6KA5(Kin.Dom.1-N-terminal)
[14] = test system: RPS6KA5(Kin.Dom.2-C-terminal)
[15] = test system: T1, RSK1(Kin.Dom.1-N-terminal)
T1 construct: gene RPS6KA1

[16] = test system: T2, RSK1(Kin.Dom.2-C-terminal)
T2 construct: gene RPS6KA1

[17] = test system: T3, RSK2(Kin.Dom.1-N-terminal)
T3 construct: gene RPS6KA3

[18] = test system: T4, RSK2(Kin.Dom.2-C-terminal)
T4 construct: gene RPS6KA3

[19] = test system: T5, RSK3(Kin.Dom.1-N-terminal)
T5 construct: gene RPS6KA2

[20] = test system: T6, RSK3(Kin.Dom.2-C-terminal)
T6 construct: gene RPS6KA2
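Note: KINOMEscan kinase panel screen.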

SMILES | %Inh [1] | %Inh [2] | %Inh [3] | %Inh [4] | %Inh [5] | %Inh [6] | %Inh [7] | %Inh [8] | %Inh [9] | %Inh [10] | %Inh [11] | %Inh [12] | %Inh [13] | %Inh [14] | %Inh [15] | %Inh [16] | %Inh [17] | %Inh [18] | %Inh [19] | %Inh [20]
COc1cccc(CC(=O)N2CCc3cc(-c4cn(C)c5ncnc(N)c45)ccc32)c1 [GSK2608899] | 20% | 20% | 17% | 100% | 35% | 0% | 58% | 23% | 5% | 9% | 28% | 0% | 1% | 11% | 21% | 27% | 16% | 17% | 22% | 20%
Cl.O=C(Nc1ccc(Oc2ccc3[nH]c(NC(=O)c4ccco4)nc3c2)cc1)Nc1cc(C(F)(F)F)ccc1F [GW683134] | 1% | 7% | 0% | 86% | 43% | 6% | 0% | 78% | 23% | 3% | 16% | 0% | 14% | 6% | 0% | 16% | 3% | 3% | 54% | 9%
COc1ccc(C)c(Nc2ccnc(Nc3ccc(-c4cnc[nH]4)cc3)n2)c1.Cl [GW784041] | 36% | 6% | 34% | 13% | 100% | 0% | 0% | 0% | 0% | 3% | 26% | 5% | 8% | 10% | 0% | 1% | 0% | 3% | 1% | 6%
O=C1NC(=O)C(c2ccccc2Cl)=C1Nc1cccc(Cl)c1 [SB-342409] | 4% | 0% | 0% | 4% | 100% | 21% | 14% | 0% | 0% | 0% | 16% | 0% | 2% | 0% | 75% | 9% | 19% | 31% | 100% | 0%
Cc1cc(-c2ccnc(Nc3cccc(C#N)c3)n2)cc(C)c1O [GSK1440913] | 100% | 91.7% | 97.9% | 53% | 28% | 37% | 8% | 0% | 0% | 64% | 0% | 0% | 0% | 0% | 12% | 17% | 5% | 0% | 26% | 21%
Nc1ncnc2scc(-c3ccc(NC(=O)Cc4cc(F)ccc4F)cc3)c12.O=C(O)C(F)(F)F [SB-731254-M] | 0% | 13% | 1% | 0% | 23% | 20% | 53% | 0% | 0% | 17% | 21% | 15% | 8% | 0% | 0% | 14% | 15% | 0% | 0% | 6%
CN(c1ccc(F)c(NC(=O)c2cccc(OC(C)(C)C#N)c2Cl)c1)c1ccc2nc(NC(=O)C3CC3)sc2n1 | 0% | 71% | 27% | 0% | 36% | 2% | 0% | 0% | 0% | 0% | 0% | 0% | 11% | 6% | 0% | 1% | 0% | 59% | 0% | 0%
CCn1cnc2c(NCc3ccccc3)ncnc21 [SKF-96418] | 0% | 0% | 0% | 0% | 0% | 13% | 28% | 56% | 16% | 0% | 13% | 0% | 11% | 0% | 0% | 0% | 30% | 0% | 0% | 0%
Cc1ccccc1CC(=O)N1CCc2cc(-c3cn(C)c4ncnc(N)c34)ccc21 [GSK2603346] | 8% | 31% | 100% | 100% | 63% | 0% | 69% | 10% | 14% | 2% | 11% | 0% | 20% | 0% | 0% | 4% | 0% | 6% | 24% | 0%
Cn1cc(-c2ccc3c(c2)CCN3C(=O)Cc2cc(F)cc(C(F)(F)F)c2)c2c(N)ncnc21 [GSK2635225] | 21% | 2% | 26% | 100% | 59% | 0% | 0% | 3% | 6% | 29% | 0% | 0% | 23% | 6% | 1% | 5% | 0% | 19% | 19% | 0%
